Most compounds without a hit are left out; they make up all but 1.4% or so of the library.
PrPC TRFRET = reduces human prion protein on the cell surface; P04156; cell surface PrPC, TR-FRET read-out; inhibition, % at 13.8 µM; hit rate 0.43% among 370,000; in the data active means inhibition above about 24%; further: 0% = median of the test wells and 100% = reference compound wells
PrP 5UTR inh = inhibition of PrP 5' UTR reporter expression. cell-based PrP 5' UTR mRNA reporter, plate reader. inhibition, % (concentration not given with the values). hit rate 0.35% among 340,000; in the data active means inhibition above about 52%; further: 0 = median of the neutral control wells
FadD28 FP inh = inhibitors of Mycobacterium tuberculosis FadD28 bisubstrate binding. AID 588549. inhibition, % at 12.5 µM. hit rate 0.22% among 360,000. FadD28 bisubstrate probe binding, fluorescence polarization; in the data active means inhibition above about 8.5%, passing the limit was not always enough
SSB-PriA inh = inhibitors of Klebsiella pneumoniae PriA binding to SSB C-terminal tail. AlphaScreen SSBct-PriA binding, biotinylated peptide. inhibition, % at 33 µM. hit rate 0.6% among 430,000; in the data active means inhibition mostly above about 37%, no sharp cut-off; inactive means mostly below about 20%;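 further: plate controls were negative control peptide for no effect and reference peptide for full effect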
BH1578 lux ind = induces V. cholerae light production without autoinducers; AID 588436; V. cholerae BH1578 lux reporter, luminescence, 6 h; hit rate 0.16% among 350,000; activation, % at 18.7 µM; in the data active means activation mostly above about 9.7%, no sharp cut-off
* = called active by the depositor; i = inactive; . = no result shown; ! = not active in a repeat.

SMILES | PrPC TRFRET | PrP 5UTR inh | FadD28 FP inh | SSB-PriA inh | BH1578 lux ind
Nc1c(C(=O)NCC2CCCO2)sc2nc3c(c(-c4ccco4)c12)CC/C3=C\c1ccco1 (stereo unspecified) | -7 | -3 | 14* | 8 | 0
C=CCNc1nc(C(=O)OCC(=O)c2ccc(F)cc2)cs1 | 7 | -30 | 1 | 46* | -2
O=C(Cc1cccs1)Nc1c(C(=O)Nc2ccc([N+](=O)[O-])cc2)oc2ccccc12 | . | . | . | 0 | .
O=c1cc(NCc2ccco2)c2ccccc2o1 | -7 | -13 | 2 | -18 | 26*
COc1ccc(NC(=O)c2ccc(-c3ccc(-c4noc(C)n4)cc3C)cc2)cc1N1CCN(C)CC1 | -23 | -6 | -4 | 39* | -3
Cc1cc(C)c(NC(=O)C(=O)NCCN2CCN(c3ccccc3)CC2)c(C)c1 | . | . | . | -12 | .
COc1ccc(C2CC(c3nc4ccccc4s3)=Nc3ccccc3S2)cc1 (stereo unspecified) | . | . | . | -4 | .
COC(=O)c1sc2ncccc2c1OCc1cccc(Cl)c1 | -3 | 0 | -2 | -9 | 0
CC(C)S(=O)(=O)c1cccc(C(=O)Nc2ccc(Cl)c3ncsc23)c1 | . | . | . | -3 | .
C=CCCC1(C)NNc2nc(=O)c(C)nn21 (stereo unspecified) | . | . | . | 98* | .
O=C(NCC1CCN(C(=O)c2ccoc2)CC1)c1ccno1 | . | . | . | -10 | .
Cc1ccc(Oc2cccc(C(=O)NCc3ccnc(N4CCOCC4)n3)c2)nn1 | . | . | . | -9 | .
CC(=O)N1CCc2c(sc(NC(=O)Cc3ccccc3)c2C(N)=O)C1 | 4 | -11 | 2 | 115* | 0
CCCN1CCCc2cc(CCNC(=O)C(=O)Nc3ccon3)ccc21 | . | . | . | 56* | .
COc1ccccc1Cn1c(=S)[nH]c2ccc(Br)cc2c1=O | 1 | -3 | -1 | -11 | -1
COc1ccc(C(F)(F)F)cc1NC(=O)CSc1nc(=O)n(N2CCN(C)CC2)c2c1CCC2 | . | . | . | 5 | .
CS(=O)(=O)c1sc(C#N)c2c1C(=O)CC(c1ccccc1)C2 (stereo unspecified) | 51* | 2 | -3 | 4 | -1
CC(C)N1CCc2c(sc(NC(=O)c3cc4cc([N+](=O)[O-])ccc4s3)c2C(N)=O)C1 | -8 | -24 | 14* | -3 | 0
CC(C)n1cnc2c(Nc3cccc(Cl)c3)nc(NCCCO)nc21 | 0 | 10 | 2 | 23 | 1
Cc1cc(Cl)ccc1NC(=O)CSc1cccc2cccnc12 | . | . | . | 47 | .
O=C(Nc1nnc(-c2ccc3c(c2)OCCO3)o1)c1cccc(NS(=O)(=O)c2ccc(F)cc2)c1 | . | . | . | 32* | .
O=C1c2cc(O)cc(O)c2C(=O)c2c1cc(O)c([C@@H](CO)CCO)c2O | -43 | -20 | 20* | 24 | 0
O=C(Nc1ccc(F)cc1)Nc1ccc(Nc2ccc(-n3cccn3)nn2)cc1 | . | . | . | -6 | .
Cc1c2cc(O)c(=O)cc-2oc2cc(O)c(O)cc12 | 60* | 1 | 12* | 53 | 0
CC(=NOC(=O)c1ccc(F)cc1)c1ccc(C)cc1 | . | . | . | -17 | .
SMILES | PrPC TRFRET | PrP 5UTR inh | FadD28 FP inh | SSB-PriA inh | BH1578 lux ind
Cc1ccc(S(=O)(=O)N2[C@@H](c3cccc(Cl)c3)C(C(=O)O)=CC[C@H]2c2cccc(Cl)c2)cc1 | 4 | -10 | 14* | -7 | 0
O=C(CN1C(=O)CCC1=O)Nc1nc(-c2ccccn2)cs1 | 6 | -30 | -3 | 51* | 0
CC(C)S(=O)(=O)c1nsc2nc(=O)c(/C=C3\C=Nc4ccccc43)c(N)n12 | 1 | -12 | 30* | . | 0
Cc1cc(C(=O)Nc2nc(-c3ccccn3)cs2)n(C)n1 | . | . | . | 118* | .
CCN(CC)c1ccc(C=NNc2nc3ccccc3[nH]2)c(O)c1 | . | . | . | 92 | .
COCCN1CCCc2ccc(NS(=O)(=O)c3cccc(C)c3)cc21 | . | . | . | 4 | .
CCN1CCN(Cc2ccc(O)c3ncccc23)CC1 | . | . | . | 123* | .
O=C(CN1CCCCC1)c1ccc(F)cc1 | -4 | -35 | -1 | -6 | 0
CC(=NNc1ncc(Cl)cc1Cl)c1ccccn1 | . | . | . | 47* | .
Cc1ccc(SCc2cc(=O)c3c(=O)n(-c4ccccc4)[nH]c3[nH]2)cc1 | 1 | -15 | 17* | -10 | -1
Nc1ccccc1Nc1ccccc1 | -3 | -21 | 2 | 64* | 0
COc1cc(-c2nc3ccc(C)cn3c2Nc2ccc3c(c2)OCCO3)ccc1O | 5 | -10 | -2 | 55* | i
CN=c1scc(-c2c[nH]c3ccccc23)n1C | 6 | -9 | . | -1 | -1
Cc1c(Cc2ccc3c(c2)OCO3)sc(NC(=O)Cc2cccc3ccccc23)c1C#N | . | . | . | -2 | .
CN(C)c1ccc(/C=C/c2nc3ccccc3c(=O)[nH]2)cc1 | 4 | 60* | -1 | 5 | i
COc1ccc2nc(-c3ccc(NC(=O)c4ccccc4)cc3)cn2n1 | . | . | . | -8 | .
COc1cccc(NC(=O)Nc2nc(SC)ns2)c1 | 12 | -88 | 2 | -3 | i
O=C(NCCCn1ccnc1)C(=O)Nc1ccc(Cl)cc1 | . | . | . | -9 | .
O=[N+]([O-])c1ccc2c(c1Nc1ccccc1)=NC1(CCCCC1)N=2 | -3 | -11 | -1 | -17 | -5
COC(=O)c1ccc2c(=O)n(-c3cc(OC)cc(OC)c3)c(N3CCC(C(N)=O)CC3)nc2c1 | . | . | . | -4 | .
O=C(CSc1cccc2cccnc12)N1CCCCCC1 | . | . | . | 102* | .
Cc1nc(-n2nc(-c3ccco3)cc2NC(=O)c2cc3ccccc3o2)[nH]c(=O)c1C | . | . | . | -20 | .
Cc1c([N+](=O)[O-])cc(S(=O)(=O)NCCOc2ccc(F)cc2)cc1[N+](=O)[O-] | . | . | . | 20 | .
O=C(Nc1nc(-c2ccccn2)cs1)[C@@H]1CCCN1S(=O)(=O)c1cccs1 | . | . | . | 91* | .
CCCN1CCCc2cc(CCNS(=O)(=O)CCc3ccc(OC)cc3)ccc21 | . | . | . | 60* | .
SMILES | PrPC TRFRET | PrP 5UTR inh | FadD28 FP inh | SSB-PriA inh | BH1578 lux ind
O=c1[nH]c(-c2ccccn2)nc(C(F)(F)F)c1Br | 24 | -46 | -1 | 83* | 0
O=C(c1ccno1)N1CCC(Oc2ccc(Cl)cn2)CC1 | . | . | . | -20 | .
CCc1noc(C)c1C(=O)Nc1cc(S(=O)(=O)N2CCOCC2)ccc1OC(C)C | -7 | -9 | 16* | -4 | -2
Cc1ccnc(SCc2cn3c(C)cc(C)nc3n2)n1 | 6 | -7 | -4 | -7 | 2
O=C(NCc1ccc(Cl)cc1)NC1CCCC(O)C1 (stereo unspecified) | . | . | . | 5 | .
Fc1ccc(C=NN2CCCCC2)c(F)c1 | . | . | . | 43* | .
O=C(Nc1ccc(Nc2ccccc2)cc1)c1ccc(Cl)c([N+](=O)[O-])c1 | -28 | -3 | 0 | 52* | 2
Cc1ccc(C=Nn2c(-c3ccccn3)n[nH]c2=S)o1 | . | . | . | 72* | .
COc1ccc(NC(=O)Nc2cnccn2)c(OC)c1 | 3 | -16 | -1 | -14 | -1
CC1(c2ccc(Cl)cc2)NC(=O)N(CC(=O)NCCC2=CCCCC2)C1=O (stereo unspecified) | 7 | -34 | 0 | -12 | -5
Cc1ccc(NC(=O)CNc2ccccc2N2CCCC2=O)cc1S(=O)(=O)N1CCCCC1 | 0 | -20 | 42* | -13 | i
COc1ccccc1NC(=O)N(C1=NCCC1)c1ccc(C)c(Cl)c1 | . | . | . | 1 | .
C=CS(=O)(=O)N(Cc1ccc(F)cc1)C(=C)C(=O)OC | 53* | . | . | . | .

Source: PubChem
